# Measured values published in PubChem BioAssay AID2330 (Broad Institute, 2010).
# Among all 37,000 compounds or so, about 2,800 (7.6%) were called active. Not shown: some 1% with an inconclusive outcome. Many of the other results were omitted from the sample, so actives are more common in it than they were. A number with no mark means an inactive call. Cut-off read from the data, not from the text of the source: active = inhibition above about 80%; inconclusive = no clear call, values can overlap the other calls; inactive = below that.
# Assay: NOMO-1 AML cell viability reduction, primary screen, STK33 inhibitor project, CellTiter-Glo luminescence (AID 2330)
# Conditions: NOMO-1 AML viability, 72 h, stronger effect = higher value, concentration not given here
row,SMILES,inhibition
1,C[C@H](CO)N1C[C@H](C)[C@H](CN(C)Cc2ccc3c(c2)OCO3)Oc2c(NS(=O)(=O)c3ccccc3)cccc2C1=O,-8.2%
2,COc1ccc(Cl)cc1NC(=O)CSc1nnc(-c2ccc(Cl)c(Cl)c2)n1C,17.7%
3,Cc1noc(C)c1S(=O)(=O)Nc1ccc2c(c1)CC(=O)N([C@H](C)CO)C[C@H](C)[C@H](CN(C)S(=O)(=O)c1cn(C)cn1)O2,-3.68%
4,COc1ccc(NC(=O)CSc2nnc(-c3ccc(Br)cc3)n2C)cc1,16.2%
5,Oc1c(Cl)cc(Cl)c(Cl)c1Cc1c(O)c(Cl)cc(Cl)c1Cl,107% (active)
6,C[C@@H]1CN([C@H](C)CO)C(=O)Cc2cc(NC(=O)Nc3ccc(F)cc3)ccc2O[C@@H]1CN(C)C(=O)Nc1ccc2c(c1)OCO2,10.5%
7,CN1C(=O)CC(c2ccccc2)C1=O (centres undefined),14.7%
8,CCn1c(=O)cc(O)c2ccccc21,27.9%
9,C[C@@H]1CN([C@@H](C)CO)C(=O)Cc2cc(NC(=O)C3CCCCC3)ccc2O[C@@H]1CN(C)C(=O)Nc1ccc(C(F)(F)F)cc1,37.5%
10,C[C@@H]1CN([C@@H](C)CO)C(=O)c2cccc(N(C)C)c2O[C@H]1CN(C)S(=O)(=O)c1cccs1,22.8%
11,CC(C)NC(=O)N(C)C[C@H]1Oc2ccc(NS(C)(=O)=O)cc2CC(=O)N([C@@H](C)CO)C[C@@H]1C,-17.4%
12,COc1cc(/C=C/C(=O)O[C@@H]2O[C@H](CO[C@@H]3O[C@H](CO)[C@@H](O)[C@H](O)[C@H]3O)[C@@H](O)[C@H](O)[C@H]2OC(=O)/C=C/c2cc(OC)c(O)c(OC)c2)cc(OC)c1O,14.7%
13,CC(C)NC(=O)Nc1ccc2c(c1)C(=O)N([C@H](C)CO)C[C@H](C)[C@@H](CN(C)S(C)(=O)=O)OCCCC[C@@H](C)O2,34%
14,CC(C)NC(=O)Nc1ccc2c(c1)C(=O)N([C@@H](C)CO)C[C@@H](C)[C@H](CN(C)Cc1ccc(-c3ccccc3)cc1)O2,36.3%
15,Cc1ccc(S(=O)(=O)N(C)C[C@H]2Oc3ccc(NS(=O)(=O)c4ccccc4)cc3CC(=O)N([C@@H](C)CO)C[C@H]2C)cc1,-0.416%
16,C[C@@H]1CN([C@H](C)CO)C(=O)c2cccc(NC(=O)c3nc4ccccc4s3)c2O[C@H]1CN(C)S(=O)(=O)c1ccc(Cl)cc1,61.5%
17,Cn1nnc2cc(C(=O)N(CCO)c3ccccc3)ccc21,-5.36%
18,C[C@H](CO)N1C[C@H](C)[C@H](CN(C)S(=O)(=O)c2ccc(Cl)cc2)Oc2ccc(NC(=O)C3CCCCC3)cc2C1=O,7.26%
19,C=C1C(=O)O[C@@H]2[C@H]3C(CO)=CC(=O)C3=C(C)C[C@H](OC(=O)Cc3ccc(O)cc3)[C@@H]12,120% (active)
